Results: PubChem BioAssay (NCATS)
Records with an inconclusive call do not appear. Values without a mark were called inactive. Activity calls are given as the source filed them. Calls follow the shape of the dose curve; as a rule, active = well fitted curve in the direction sought with a large enough effect; inconclusive = small, poorly fitted or top-dose-only effect, or another doubt; inactive = no such curve, though single readings can be large; an effect the other way counts as inactive or inconclusive.

Assay: Quantitative High-Throughput drug screen in 47 multiple myeloma cell lines against the NCATS MIPE library collection: JIM3_ECACC cell viability assay (AID 1918963; also: nearly all actives have a fitted effect of over 35% in size)
Conditions: JIM3 myeloma viability, CellTiter-Glo ATP, 48 h; series mostly up to 45.8 µM; viability, percent of control: at the top concentration
Summary of the method: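 CellTiter-Glo luminescence (ATP) after 48 h compound exposure, 37C/5% CO2; 500 cells/well; MIPE 4.0 approved/investigational drugs pinned in; DMSO = 100%, media only = 0% viability.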
Potency is read from the fitted curve at half-maximal effect.

SMILES | Potency
Cc1ccc(NC(=O)C2(c3ccc4c(c3)OC(F)(F)O4)CC2)nc1-c1cccc(C(=O)O)c1 | 118 nM (active)
COc1ccc(C(=O)CC2(O)C(=O)Nc3c(Cl)ccc(Cl)c32)cc1 (stereo not drawn) | 2350 nM (active)
Cc1ccc(-c2ncn(-c3ccc(Nc4nccc(-c5cccc(N6CCOCC6)c5)n4)cc3)n2)cn1 | 235 nM (active)
CCCCOc1c(C(=O)c2c(F)cc(C)cc2F)cnc2n[nH]cc12 | 8330 nM (active)
CC(=O)c1c(C)c2cnc(Nc3ccc(N4CCNCC4)cn3)nc2n(C2CCCC2)c1=O | 18700 nM (active)
CNC(=O)c1ccc(N2C(=S)N(c3cnc(C#N)c(C(F)(F)F)c3)C(=O)C23CCC3)cc1F | 2960 nM (active)
O=c1[nH]nc(Sc2ncc([N+](=O)[O-])s2)n1-c1ccc2c(c1)OCCO2 | 2640 nM (active)
CN(C)CC=CC(=O)Nc1cc2c(Nc3ccc(F)c(Cl)c3)ncnc2cc1O[C@H]1CCOC1 | 8330 nM (active)
Cn1c2ccccc2c2c3c(c4c5ccccc5n(CCC#N)c4c21)CNC3=O | 6620 nM (active)
CC(NCc1ccc2c(c1)nc(NC(=O)c1ccc(-c3cn[nH]c3)s1)n2CC(C)(C)O)C(C)(C)C (stereo not drawn) | 209 nM (active)
C#Cc1cccc(Nc2ncnc3cc(OC)c(OCCCCCCC(=O)NO)cc23)c1 | 2350 nM (active)
CC1(O)CC(c2nc(-c3ccc4ccc(-c5ccccc5)nc4c3)c3c(N)nccn23)C1 (stereo not drawn) | 148 nM (active)
CC(=O)OCC(=O)[C@@]1(O)[C@H](C)C[C@H]2[C@@H]3C=C(C)C4=Cc5c(cnn5-c5ccccc5)C[C@]4(C)[C@@H]3[C@@H](O)C[C@@]21C | 9350 nM (active)
CC(C)(C)c1cnc(CSc2cnc(NC(=O)C3CCNCC3)s2)o1 | 235 nM (active)
CCS(=O)(=O)c1cccc(-c2cc(C(=O)NC3CCN(C)CC3)c(C)c3[nH]c4ncc(C)cc4c23)c1 | 935 nM (active)
Cc1ccc(C(=O)Nc2cccc(C(F)(F)F)c2)cc1-c1ccc2nc(NCCN3CCOCC3)ncc2c1 | 13200 nM (active)
CNC(=O)c1ccccc1Nc1nc(Nc2ccc(N3CCOCC3)cc2OC)ncc1Cl | 209 nM (active)

SMILES | Potency
OCCCNc1cc(-c2ccnc(Nc3cccc(Cl)c3)n2)ccn1 | 52.6 nM (active)
CC(C)c1ccccc1Cc1cc(C(=O)Nc2ccc(S(=O)(=O)c3ccccc3C(C)(C)C)cc2)c(O)c(O)c1O | 4180 nM (active)
Cn1cc(-c2[nH]c3cc(NC(=O)[C@H](N)C4CCCCC4)cc4c3c2C=NNC4=O)cn1 | 5260 nM (active)
N#CCNC(=O)c1ccc(-c2ccnc(Nc3ccc(N4CCOCC4)cc3)n2)cc1 | 13200 nM (active)
CN1CC[C@@H](c2c(O)cc(O)c3c(=O)cc(-c4ccccc4Cl)oc23)[C@@H](O)C1 | 83.3 nM (active)
NC(=O)Nc1cc(-c2cccc(F)c2)sc1C(=O)N[C@H]1CCCNC1 | 469 nM (active)
CN(C)Cc1c(C(=O)NCCOc2ccc(C(=O)NO)cc2)oc2ccccc12 | 2960 nM (active)
Cc1[nH]nc2ccc(-c3cncc(OC[C@@H](N)Cc4ccccc4)c3)cc12 | 2090 nM (active)
COC(=O)[C@]12CCC(C)(C)C[C@@H]1[C@@H]1C(=O)C=C3[C@@]4(C)C=C(C#N)C(=O)C(C)(C)[C@@H]4CC[C@@]3(C)[C@]1(C)CC2 | 166 nM (active)
CC(C)C[C@H](NC(=O)CNC(=O)c1cc(Cl)ccc1Cl)B(O)O | 105 nM (active)
O=C(CCCCCCNC(=O)c1cnc(N(c2ccccc2)c2ccccc2)nc1)NO | 16600 nM (active)
CC=C1NC(=O)[C@H]2CSSCCC=C[C@H](CC(=O)N[C@H](C(C)C)C(=O)N2)OC(=O)[C@H](C(C)C)NC1=O | 46.9 nM (active)
CC1=C(CO)C(=O)O[C@@H]([C@@H](C)[C@H]2CC[C@H]3[C@@H]4C[C@H]5O[C@]56[C@@H](O)C=CC(=O)[C@]6(C)[C@@H]4CC[C@]23C)C1 | 209 nM (active)
CC(=O)Nc1nc(C)c(-c2ccc(Cl)c(S(=O)(=O)NCCO)c2)s1 | 4690 nM (active)
O=C(Nc1cc(C(F)(F)F)cc(C(F)(F)F)c1)c1cc(Cl)ccc1O | 662 nM (active)
O=C(Nc1cn[nH]c1-c1nc2ccc(CN3CCOCC3)cc2[nH]1)NC1CC1 | 1180 nM (active)
CNc1nccc(-c2cccnc2Oc2cc(C(=O)Nc3cccc(C(F)(F)F)c3)ccc2C)n1 | 18700 nM (active)

Assay: Quantitative High-Throughput drug screen in 47 multiple myeloma cell lines against the NCATS MIPE library collection: JIM1_ECACC cell viability assay (AID 1918964)
Conditions: JIM1 myeloma viability, CellTiter-Glo ATP luminescence, 48 h; series mostly up to 45.8 µM; viability (% of DMSO): at the top concentration
Summary of the method: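 CellTiter-Glo ATP luminescence gave viability after 48 h compound treatment at 37C of 500 multiple myeloma cells per well. Normalisation used DMSO-only wells as 100% and media-only wells as 0% viability; primary qHTS of approved and investigational drugs.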

SMILES | Potency | viability (% of DMSO)
Cc1ccc(NC(=O)C2(c3ccc4c(c3)OC(F)(F)O4)CC2)nc1-c1cccc(C(=O)O)c1 | 41.8 nM (active) | –
COc1ccc(C(=O)CC2(O)C(=O)Nc3c(Cl)ccc(Cl)c32)cc1 (stereo not drawn) | 1050 nM (active) | –
Cc1ccc(-c2ncn(-c3ccc(Nc4nccc(-c5cccc(N6CCOCC6)c5)n4)cc3)n2)cn1 | 66.2 nM (active) | –
CCCCOc1c(C(=O)c2c(F)cc(C)cc2F)cnc2n[nH]cc12 | 2960 nM (active) | –
CC(=O)c1c(C)c2cnc(Nc3ccc(N4CCNCC4)cn3)nc2n(C2CCCC2)c1=O | 5900 nM (active) | –
CNC(=O)c1ccc(N2C(=S)N(c3cnc(C#N)c(C(F)(F)F)c3)C(=O)C23CCC3)cc1F | 1870 nM (active) | –
O=c1[nH]nc(Sc2ncc([N+](=O)[O-])s2)n1-c1ccc2c(c1)OCCO2 | 5900 nM (active) | –
CN(C)CC=CC(=O)Nc1cc2c(Nc3ccc(F)c(Cl)c3)ncnc2cc1O[C@H]1CCOC1 | 2960 nM (active) | –
Cn1c2ccccc2c2c3c(c4c5ccccc5n(CCC#N)c4c21)CNC3=O | 526 nM (active) | –
CC(NCc1ccc2c(c1)nc(NC(=O)c1ccc(-c3cn[nH]c3)s1)n2CC(C)(C)O)C(C)(C)C (stereo not drawn) | 46.9 nM (active) | –
C#Cc1cccc(Nc2ncnc3cc(OC)c(OCCCCCCC(=O)NO)cc23)c1 | 66.2 nM (active) | –
CC1(O)CC(c2nc(-c3ccc4ccc(-c5ccccc5)nc4c3)c3c(N)nccn23)C1 (stereo not drawn) | 10.5 nM (active) | –
CC(=O)OCC(=O)[C@@]1(O)[C@H](C)C[C@H]2[C@@H]3C=C(C)C4=Cc5c(cnn5-c5ccccc5)C[C@]4(C)[C@@H]3[C@@H](O)C[C@@]21C | 9350 nM (active) | –
CC(C)(C)c1cnc(CSc2cnc(NC(=O)C3CCNCC3)s2)o1 | 74.3 nM (active) | –
CCS(=O)(=O)c1cccc(-c2cc(C(=O)NC3CCN(C)CC3)c(C)c3[nH]c4ncc(C)cc4c23)c1 | 935 nM (active) | –
Cc1ccc(C(=O)Nc2cccc(C(F)(F)F)c2)cc1-c1ccc2nc(NCCN3CCOCC3)ncc2c1 | 1050 nM (active) | –
CNC(=O)c1ccccc1Nc1nc(Nc2ccc(N3CCOCC3)cc2OC)ncc1Cl | 105 nM (active) | –

SMILES | Potency | viability (% of DMSO)
OCCCNc1cc(-c2ccnc(Nc3cccc(Cl)c3)n2)ccn1 | 52.6 nM (active) | –
CC(C)c1ccccc1Cc1cc(C(=O)Nc2ccc(S(=O)(=O)c3ccccc3C(C)(C)C)cc2)c(O)c(O)c1O | – | 102%
Cn1cc(-c2[nH]c3cc(NC(=O)[C@H](N)C4CCCCC4)cc4c3c2C=NNC4=O)cn1 | 296 nM (active) | –
N#CCNC(=O)c1ccc(-c2ccnc(Nc3ccc(N4CCOCC4)cc3)n2)cc1 | – | 108%
CN1CC[C@@H](c2c(O)cc(O)c3c(=O)cc(-c4ccccc4Cl)oc23)[C@@H](O)C1 | 23.5 nM (active) | –
NC(=O)Nc1cc(-c2cccc(F)c2)sc1C(=O)N[C@H]1CCCNC1 | 105 nM (active) | –
CN(C)Cc1c(C(=O)NCCOc2ccc(C(=O)NO)cc2)oc2ccccc12 | 418 nM (active) | –
Cc1[nH]nc2ccc(-c3cncc(OC[C@@H](N)Cc4ccccc4)c3)cc12 | 1870 nM (active) | –
COC(=O)[C@]12CCC(C)(C)C[C@@H]1[C@@H]1C(=O)C=C3[C@@]4(C)C=C(C#N)C(=O)C(C)(C)[C@@H]4CC[C@@]3(C)[C@]1(C)CC2 | 418 nM (active) | –
CC(C)C[C@H](NC(=O)CNC(=O)c1cc(Cl)ccc1Cl)B(O)O | 105 nM (active) | –
O=C(CCCCCCNC(=O)c1cnc(N(c2ccccc2)c2ccccc2)nc1)NO | 4690 nM (active) | –
CC=C1NC(=O)[C@H]2CSSCCC=C[C@H](CC(=O)N[C@H](C(C)C)C(=O)N2)OC(=O)[C@H](C(C)C)NC1=O | 9.3 nM (active) | –
CC1=C(CO)C(=O)O[C@@H]([C@@H](C)[C@H]2CC[C@H]3[C@@H]4C[C@H]5O[C@]56[C@@H](O)C=CC(=O)[C@]6(C)[C@@H]4CC[C@]23C)C1 | – | 137%
CC(=O)Nc1nc(C)c(-c2ccc(Cl)c(S(=O)(=O)NCCO)c2)s1 | 1180 nM (active) | –
O=C(Nc1cc(C(F)(F)F)cc(C(F)(F)F)c1)c1cc(Cl)ccc1O | 1050 nM (active) | –
O=C(Nc1cn[nH]c1-c1nc2ccc(CN3CCOCC3)cc2[nH]1)NC1CC1 | 2090 nM (active) | –
CNc1nccc(-c2cccnc2Oc2cc(C(=O)Nc3cccc(C(F)(F)F)c3)ccc2C)n1 | 8330 nM (active) | –
